Reference: PubChem BioAssay AID1159580 (chemical genetic matrix, 2015)
Among all 5,500 compounds or so, about 2,000 (36%) were called active. Roughly 18% stayed inconclusive and do not appear here. No stated cut-off is given here; in the data, active means normalized growth mostly below about 0.91 (no sharp cut-off); inconclusive means no clear call, values can overlap the other calls; inactive means mostly above about 0.92. The list shows a part of the results.

Experiment: chemical genetic growth profiling, strain panel (AID 1159580);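 further: tested at 20 µM; growth read once vehicle control cultures reached saturation at 30 °C; 1 = growth at the plate median or of vehicle wells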
Settings: growth OD

Measured: normalized growth

C[C@@H](CO)NC(=O)C1C=C2c3cccc4[nH]cc(c34)C[C@H]2N(C)C1 (some centres not stated)
inactive: S. cerevisiae deletion strains, locus YJR075W, strain HOC1, stronger effect = lower value 1.03 | S. cerevisiae deletion strains, locus YKL009W, strain mrt4, stronger effect = lower value 0.976 | S. cerevisiae deletion strains, locus YKL068W, stronger effect = lower value 0.993 | S. cerevisiae deletion strains, locus YKL085W, strain MDH1 (second series), stronger effect = lower value 0.982 | S. cerevisiae deletion strains, locus YKL085W, strain MDH1, stronger effect = lower value 0.982 | S. cerevisiae deletion strains, locus YKL160W, strain elf1, stronger effect = lower value 1.04 | S. cerevisiae deletion strains, locus YKL190W, strain CNB1, stronger effect = lower value 1.01 | S. cerevisiae deletion strains, locus YKR001C, strain vps1, stronger effect = lower value 0.997 | S. cerevisiae deletion strains, locus YKR026C, strain gcn3, stronger effect = lower value 1.01 | S. cerevisiae deletion strains, locus YKR091W, strain srl3, stronger effect = lower value 1.01 | S. cerevisiae deletion strains, locus YLL001W, strain dnm1, stronger effect = lower value 1.04 | S. cerevisiae deletion strains, locus YLL026W, stronger effect = lower value 1.03 | S. cerevisiae deletion strains, locus YLL041C, strain sdh2, stronger effect = lower value 1.01 | S. cerevisiae deletion strains, locus YLR027C, strain aat2, stronger effect = lower value 1.03 | S. cerevisiae deletion strains, locus YLR039C, strain RIC1, stronger effect = lower value 1.02 | S. cerevisiae deletion strains, locus YLR058C, strain SHM2, stronger effect = lower value 1 | S. cerevisiae deletion strains, locus YLR102C, strain apc9, stronger effect = lower value 0.993 | S. cerevisiae deletion strains, locus YLR113W, strain HOG1, stronger effect = lower value 1.07 | S. cerevisiae deletion strains, locus YLR221C, strain rsa3, stronger effect = lower value 0.97 | S. cerevisiae deletion strains, locus YLR258W, strain gsy2, stronger effect = lower value 1.01 | S. cerevisiae deletion strains, locus YLR262C, strain YPT6 (second series), stronger effect = lower value 1.04 | S. cerevisiae deletion strains, locus YLR262C, strain YPT6, stronger effect = lower value 1.05 | S. cerevisiae deletion strains, locus YLR268W, strain sec22, stronger effect = lower value 1.02 | S. cerevisiae deletion strains, locus YLR320W, strain mms22, stronger effect = lower value 1 | S. cerevisiae deletion strains, locus YLR330W, strain CHS5, stronger effect = lower value 0.994 | S. cerevisiae deletion strains, locus YLR342W, strain FKS1 (second series), stronger effect = lower value 0.973 | S. cerevisiae deletion strains, locus YLR342W, strain FKS1, stronger effect = lower value 1.03 | S. cerevisiae deletion strains, locus YLR357W, strain rsc2, stronger effect = lower value 1 | S. cerevisiae deletion strains, locus YLR370C, strain arc18, stronger effect = lower value 1.02 | S. cerevisiae deletion strains, locus YLR371W, strain rom2, stronger effect = lower value 0.993 | S. cerevisiae deletion strains, locus YLR384C, strain iki3, stronger effect = lower value 0.998 | S. cerevisiae deletion strains, locus YLR418C, strain cdc73, stronger effect = lower value 1.02 | S. cerevisiae deletion strains, locus YML016C, strain PPZ1, stronger effect = lower value 0.991 | S. cerevisiae deletion strains, locus YML032C, strain rad52, stronger effect = lower value 0.981 | S. cerevisiae deletion strains, locus YML120C, strain ndi1, stronger effect = lower value 1.04 | S. cerevisiae deletion strains, locus YML124C, strain tub3, stronger effect = lower value 0.992 | S. cerevisiae deletion strains, locus YMR058W, strain fet3, stronger effect = lower value 1.03 | S. cerevisiae deletion strains, locus YMR078C, strain ctf18, stronger effect = lower value 0.985 | S. cerevisiae deletion strains, locus YMR125W, strain sto1, stronger effect = lower value 1.01 | S. cerevisiae deletion strains, locus YMR129W, stronger effect = lower value 1.01 | S. cerevisiae deletion strains, locus YMR205C, strain PFK2, stronger effect = lower value 1.04 | S. cerevisiae deletion strains, locus YMR223W, strain ubp8, stronger effect = lower value 0.988 | S. cerevisiae deletion strains, locus YMR231W, strain pep5, stronger effect = lower value 1 | S. cerevisiae deletion strains, locus YMR263W, strain SAP30, stronger effect = lower value 1.04 | S. cerevisiae deletion strains, locus YMR307W, strain GAS1, stronger effect = lower value 0.96 | S. cerevisiae deletion strains, locus YNL067W, strain RPL9B, stronger effect = lower value 1.05 | S. cerevisiae deletion strains, locus YNL071W, strain lat1, stronger effect = lower value 1 | S. cerevisiae deletion strains, locus YNL128W, strain TEP1, stronger effect = lower value 1.03 | S. cerevisiae deletion strains, locus YNL153C, strain GIM3, stronger effect = lower value 1.01 | S. cerevisiae deletion strains, locus YNL183C, strain NPR1, stronger effect = lower value 0.994 | S. cerevisiae deletion strains, locus YNL209W, strain ssb2, stronger effect = lower value 1 | S. cerevisiae deletion strains, locus YNL233W, strain BNI4, stronger effect = lower value 1.01 | S. cerevisiae deletion strains, locus YNL248C, strain rpa49, stronger effect = lower value 0.991 | S. cerevisiae deletion strains, locus YNL250W, strain rad50, stronger effect = lower value 1.01 | S. cerevisiae deletion strains, locus YNL271C, strain bni1, stronger effect = lower value 1 | S. cerevisiae deletion strains, locus YNL298W, strain CLA4, stronger effect = lower value 0.992 | S. cerevisiae deletion strains, locus YNL307C, strain MCK1, stronger effect = lower value 0.985 | S. cerevisiae deletion strains, locus YNL322C, strain KRE1 (second series), stronger effect = lower value 1.02 | S. cerevisiae deletion strains, locus YNL322C, strain KRE1, stronger effect = lower value 1.01 | S. cerevisiae deletion strains, locus YNR049C, strain mso1, stronger effect = lower value 1.01 | S. cerevisiae deletion strains, locus YNR052C, strain pop2, stronger effect = lower value 0.984 | S. cerevisiae deletion strains, locus YOL006C, strain TOP1, stronger effect = lower value 1.09 | S. cerevisiae deletion strains, locus YOL012C, strain htz1 0.782 | S. cerevisiae deletion strains, locus YOL147C, strain pex11, stronger effect = lower value 0.996 | S. cerevisiae deletion strains, locus YOR001W, strain rrp6, stronger effect = lower value 1.02 | S. cerevisiae deletion strains, locus YOR061W, strain CKA2, stronger effect = lower value 1 | S. cerevisiae deletion strains, locus YOR069W, strain VPS5, stronger effect = lower value 0.992 | S. cerevisiae deletion strains, locus YOR070C, strain gyp1, stronger effect = lower value 1 | S. cerevisiae deletion strains, locus YOR080W, strain dia2, stronger effect = lower value 1.02 | S. cerevisiae deletion strains, locus YOR083W, strain WHI5, stronger effect = lower value 1.02 | S. cerevisiae deletion strains, locus YOR106W, strain vam3, stronger effect = lower value 1.05 | S. cerevisiae deletion strains, locus YOR136W, strain idh2, stronger effect = lower value 0.988 | S. cerevisiae deletion strains, locus YOR144C, strain elg1, stronger effect = lower value 0.989 | S. cerevisiae deletion strains, locus YOR184W, strain ser1, stronger effect = lower value 1 | S. cerevisiae deletion strains, locus YOR231W, strain MKK1, stronger effect = lower value 1.04 | S. cerevisiae deletion strains, locus YOR265W, strain rbl2, stronger effect = lower value 1.01 | S. cerevisiae deletion strains, locus YOR270C, strain vph1, stronger effect = lower value 1 | S. cerevisiae deletion strains, locus YOR290C, strain snf2, stronger effect = lower value 0.969 | S. cerevisiae deletion strains, locus YOR316C, strain cot1, stronger effect = lower value 0.988 | S. cerevisiae deletion strains, locus YPL051W, strain arl3, stronger effect = lower value 1.01 | S. cerevisiae deletion strains, locus YPL055C, strain LGE1, stronger effect = lower value 1.07 | S. cerevisiae deletion strains, locus YPL078C, strain atp4, stronger effect = lower value 1.06 | S. cerevisiae deletion strains, locus YPL106C, strain sse1, stronger effect = lower value 1.04 | S. cerevisiae deletion strains, locus YPL240C, strain hsp82, stronger effect = lower value 1.01 | S. cerevisiae deletion strains, locus YPL241C, strain CIN2, stronger effect = lower value 1 | S. cerevisiae deletion strains, locus YPL256C, strain CLN2, stronger effect = lower value 1.04 | S. cerevisiae deletion strains, locus YPR119W, strain clb2, stronger effect = lower value 1 | S. cerevisiae deletion strains, locus YPR141C, strain kar3, stronger effect = lower value 0.993 | S. cerevisiae deletion strains, locus YPR163C, strain tif3, stronger effect = lower value 0.994 | S. cerevisiae deletion strains, locus YPR167C, strain met16, stronger effect = lower value 0.995 | S. cerevisiae deletion strains, strain wtn01, stronger effect = lower value 0.999 | S. cerevisiae strains, strain wild type, stronger effect = lower value 1.03
